Test [1] addresses Thyrotropin-releasing hormone receptor (Homo sapiens) (UniProt P34981). As to the kind of experiment: qHTS assay to identify small molecule agonists of the thyrotropin-releasing hormone receptor (TRHR) signaling pathway (AID 1346891; calls by dose curve; further: series mostly up to about 58 µM). Put shortly:
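HEK293 cells expressing TRHR plated 18 h at 37 C/5% CO2, calcium dye-loaded 2 h at 37 C, then compound added (agonist mode); kinetic calcium fluorescence read 3 min at 1 s intervals; 15 concentrations in triplicate.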

Test [2] in a line: Human pregnane X receptor (PXR) small molecule agonists, qHTS cell viability counter screen (AID 1346977). Further: nearly all actives have a fitted effect of over 50% in size. The gist of the method: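 PXR-Luc HepG2 cells (2,000/well, 5% charcoal-stripped FBS) preincubated 5 hr, then exposed to compounds 24 hr at 37 C. Viability read in the same wells by CellTiter-Fluor fluorescence, reagent added at 23 hr, 1 hr incubation.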
Test [3] can be described thus: Caspase-3/7 induction in HepG2 cells by small molecules, qHTS assay (AID 1346978). Further: nearly all actives have a fitted effect of over 15% in size. The gist of the method: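 Wild-type HepG2 cells, 2,000/well, settled 5 hr at 37 C and 5% CO2, then compound-treated for 17 hr; caspase-3/7 activity read by luminescent Caspase-Glo 3/7 after 30 min at room temperature.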
Test [4] can be described thus: Caspase-3/7 induction in CHO-K1 cells by small molecules, qHTS cell viability counter screen (AID 1346979). Further: nearly all actives have a fitted effect of over 35% in size. The gist of the method:
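Wild-type CHO-K1 cells (1,500/well) treated with compound after 5 h plating; after 16 h at 37C, viability read as CellTiter-Fluor fluorescence following 1 h reagent incubation, in the same wells as the caspase read.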

The nature of test [5]: Caspase-3/7 induction in CHO-K1 cells by small molecules, qHTS assay (AID 1346980). Further: nearly all actives have a fitted effect of over 15% in size. Put shortly:
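Wild-type CHO-K1 cells exposed to compounds for 17hr at 37 C, 5% CO2. Caspase-3/7 activity then measured by Caspase-Glo 3/7 luminescence after 30min at room temperature.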

The nature of test [6]: Caspase-3/7 induction in HepG2 cells by small molecules, qHTS cell viability counter screen (AID 1346981). Further: series mostly up to about 92 µM; nearly all actives have a fitted effect of over 30% in size. Put shortly: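 After a 5-hr attachment period at 37 C and 5% CO2, wild-type HepG2 cells received compounds in DMSO. Sixteen hours later CellTiter-Fluor was dispensed and the fluorescent signal quantified after a further hour.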
Test [7] concerns the target Nuclear receptor subfamily 1 group I member 2 (Homo sapiens) (UniProt O75469). As to the kind of experiment: Human pregnane X receptor (PXR) small molecule agonists, qHTS assay (AID 1346982). Further: nearly all actives have a fitted effect of over 35% in size. Further: potency means the concentration at half of the fitted maximal effect. The gist of the method: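 Tox21 qHTS; PXR-Luc HepG2; compounds pinned from DMSO; 24 hr, 37 C; ONE-Glo luciferase detection, 30 min room temperature.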
Test [8] addresses Acetylcholinesterase (Homo sapiens) (UniProt P22303). As to the kind of experiment: Acetylcholinesterase (AChE) small molecule antagonists: enzyme-based qHTS assay (AID 1347397; calls by dose curve; further: nearly all actives have a fitted effect of over 55% in size). As to conditions: Potency: AChE enzyme activity inhibition. Put shortly:
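In this quantitative HTS, compounds from the Tox21 10K collection were preincubated 30 min at ambient temperature with recombinant human AChE dispensed at 50 mU/mL. Hydrolysis of acetylthiocholine was then followed for 10 min by DTNB colour development.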

The target is the same in test [9]. As to the kind of experiment: Acetylcholinesterase (AChE) small molecule antagonists: fluorescence cell-based qHTS assay (AID 1347398; calls by dose curve; further: nearly all actives have a fitted effect of over 50% in size). As to conditions: Potency: AChE activity. The gist of the method:
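Cells (SH-SY5Y) attached overnight, were dosed with compound or DMSO vehicle for 30 min at 37 C, and then incubated 40 min at room temperature with acetylthiocholine and Thiolite Green; green fluorescence indexed AChE activity.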

Test [10] shares this target. As to the kind of experiment: Acetylcholinesterase (AChE) small molecule antagonists: enzyme-based qHTS assay with human liver microsomes (AID 1347399; calls by dose curve; further: nearly all actives have a fitted effect of over 60% in size). As to conditions: Potency: qHTS inhibition. Put shortly: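 Recombinant human AChE (50 mU/mL in the enzyme mix) and human liver microsomes (0.25 mg/mL final) were preincubated with compound and NADPH (0.25 mg/mL final) for 30 min at 37 C. Acetylthiocholine/DTNB was then added; thiocholine was read colorimetrically after 10 min at room temperature.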

For test [11], the target named is Cytochrome P450 2D6 (Homo sapiens) (UniProt P10635). As to the kind of experiment: Cytochrome P450 Family 2 Subfamily D Member 6 (CYP2D6) small molecule antagonists: luciferase reporter qHTS assay (AID 1671196). Further: nearly all actives have a fitted effect of over 50% in size. Further: potency means the concentration at half of the fitted maximal effect. The gist of the method: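 Room-temperature luminescent CYP2D6 activity assay: compound preincubated 10 min with enzyme–substrate mix, NADPH-initiated reaction 1 h, detection reagent 20 min before reading.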
Chain of Cytochrome P450 2D6 (Homo sapiens) (P10635 whole entry, looked up): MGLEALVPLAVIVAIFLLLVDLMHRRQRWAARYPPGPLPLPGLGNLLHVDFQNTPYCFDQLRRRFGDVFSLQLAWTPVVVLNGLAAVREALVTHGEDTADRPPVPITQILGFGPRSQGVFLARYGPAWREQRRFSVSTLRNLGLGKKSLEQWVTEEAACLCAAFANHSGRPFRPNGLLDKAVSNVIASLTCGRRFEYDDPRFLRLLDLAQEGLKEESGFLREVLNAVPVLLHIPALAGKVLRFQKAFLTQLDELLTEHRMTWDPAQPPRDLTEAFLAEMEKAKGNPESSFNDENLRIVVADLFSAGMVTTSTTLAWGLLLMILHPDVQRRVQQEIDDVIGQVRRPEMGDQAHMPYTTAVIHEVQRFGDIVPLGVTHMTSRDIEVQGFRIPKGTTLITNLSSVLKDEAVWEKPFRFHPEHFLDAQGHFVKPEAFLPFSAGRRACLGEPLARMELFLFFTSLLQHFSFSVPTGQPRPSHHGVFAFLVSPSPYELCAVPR

The target of test [12] is Cytochrome P450 2C19 (Homo sapiens) (UniProt P33261). As to the kind of experiment: Cytochrome P450 Family 2 Subfamily C Member 19 (CYP2C19) small molecule antagonists: luciferase reporter qHTS assay (AID 1671197). Further: nearly all actives have a fitted effect of over 65% in size. Further: potency means the concentration at half of the fitted maximal effect. Put shortly: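 Inhibition of CYP2C19 was scored from loss of luminescence in a P450-Glo proluciferin substrate assay, NADPH-started and run 1 h at 37C, with ketoconazole as positive control.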
Chain of Cytochrome P450 2C19 (Homo sapiens) (P33261 whole entry, looked up): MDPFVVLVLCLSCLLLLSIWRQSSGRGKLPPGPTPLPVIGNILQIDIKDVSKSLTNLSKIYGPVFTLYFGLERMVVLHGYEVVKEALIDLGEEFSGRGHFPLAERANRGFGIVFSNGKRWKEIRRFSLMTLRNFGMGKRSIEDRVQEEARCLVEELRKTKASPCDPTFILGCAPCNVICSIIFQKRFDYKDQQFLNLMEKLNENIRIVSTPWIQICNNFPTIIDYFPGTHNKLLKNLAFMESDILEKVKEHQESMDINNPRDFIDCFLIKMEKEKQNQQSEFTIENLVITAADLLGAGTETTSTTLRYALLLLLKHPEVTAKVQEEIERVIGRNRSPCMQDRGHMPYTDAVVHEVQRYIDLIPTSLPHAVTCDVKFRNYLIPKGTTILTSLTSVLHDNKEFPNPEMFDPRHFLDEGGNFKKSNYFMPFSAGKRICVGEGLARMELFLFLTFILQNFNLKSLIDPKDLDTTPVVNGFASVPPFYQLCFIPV

Test [13] addresses Cytochrome P450 2C9 (Homo sapiens) (UniProt P11712). As to the kind of experiment: Cytochrome P450 Family 2 Subfamily C Member 9 (CYP2C9) small molecule antagonists: luciferase reporter qHTS assay (AID 1671198). Further: nearly all actives have a fitted effect of over 50% in size. Further: potency means the concentration at half of the fitted maximal effect. Put shortly: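 P450-Glo proluciferin substrate with CYP2C9 enzyme; 10 min RT preincubation, then NADPH regeneration 1 h at 37C; luciferin detection reagent 20 min RT, luminescence in relative luminescence units.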

For test [14], the target named is Cytochrome P450 1A2 (Homo sapiens) (UniProt P05177). As to the kind of experiment: Cytochrome P450 Family 1 Subfamily A Member 2 (CYP1A2) small molecule antagonists: luciferase reporter qHTS assay (AID 1671199). Further: nearly all actives have a fitted effect of over 50% in size. Further: potency means the concentration at half of the fitted maximal effect. The gist of the method: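 Room-temperature CYP1A2 reaction with proluciferin substrate: compounds added from DMSO, 10 min preincubation, NADPH regeneration for 1 h. Luciferin detection reagent then added; luminescence recorded as RLU.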
Chain of Cytochrome P450 1A2 (Homo sapiens) (P05177 whole entry, looked up): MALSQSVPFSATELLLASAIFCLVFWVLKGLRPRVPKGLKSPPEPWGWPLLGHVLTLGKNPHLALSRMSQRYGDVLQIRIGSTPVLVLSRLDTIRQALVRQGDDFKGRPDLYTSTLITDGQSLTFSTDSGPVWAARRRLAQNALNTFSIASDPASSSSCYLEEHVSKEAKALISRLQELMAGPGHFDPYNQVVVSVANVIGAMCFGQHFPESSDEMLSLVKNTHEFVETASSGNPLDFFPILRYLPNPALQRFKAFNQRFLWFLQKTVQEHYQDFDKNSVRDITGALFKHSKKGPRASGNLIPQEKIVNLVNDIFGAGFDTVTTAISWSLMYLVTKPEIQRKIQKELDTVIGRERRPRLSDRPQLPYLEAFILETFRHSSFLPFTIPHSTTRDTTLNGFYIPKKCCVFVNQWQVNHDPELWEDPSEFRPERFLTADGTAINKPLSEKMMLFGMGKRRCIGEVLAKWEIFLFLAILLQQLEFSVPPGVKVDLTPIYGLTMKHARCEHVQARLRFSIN

The target in test [15] is Voltage-gated inwardly rectifying potassium channel KCNH2 (Homo sapiens) (UniProt Q12809). As to the kind of experiment: Human Ether-a-go-go-Related Gene (hERG) channel small molecule antagonists: fluorescence cell-based qHTS assay (AID 1671200). Put shortly: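 hERG-U2OS cells plated overnight at 37 C, loaded with FluxOR II dye 1 h at RT in dark; after 10 min, thallium stimulus added. Fluorescence (480/540 nm) read kinetically for 2 min at 1 s intervals.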
Chain of Voltage-gated inwardly rectifying potassium channel KCNH2 (Homo sapiens) (Q12809 whole entry, looked up): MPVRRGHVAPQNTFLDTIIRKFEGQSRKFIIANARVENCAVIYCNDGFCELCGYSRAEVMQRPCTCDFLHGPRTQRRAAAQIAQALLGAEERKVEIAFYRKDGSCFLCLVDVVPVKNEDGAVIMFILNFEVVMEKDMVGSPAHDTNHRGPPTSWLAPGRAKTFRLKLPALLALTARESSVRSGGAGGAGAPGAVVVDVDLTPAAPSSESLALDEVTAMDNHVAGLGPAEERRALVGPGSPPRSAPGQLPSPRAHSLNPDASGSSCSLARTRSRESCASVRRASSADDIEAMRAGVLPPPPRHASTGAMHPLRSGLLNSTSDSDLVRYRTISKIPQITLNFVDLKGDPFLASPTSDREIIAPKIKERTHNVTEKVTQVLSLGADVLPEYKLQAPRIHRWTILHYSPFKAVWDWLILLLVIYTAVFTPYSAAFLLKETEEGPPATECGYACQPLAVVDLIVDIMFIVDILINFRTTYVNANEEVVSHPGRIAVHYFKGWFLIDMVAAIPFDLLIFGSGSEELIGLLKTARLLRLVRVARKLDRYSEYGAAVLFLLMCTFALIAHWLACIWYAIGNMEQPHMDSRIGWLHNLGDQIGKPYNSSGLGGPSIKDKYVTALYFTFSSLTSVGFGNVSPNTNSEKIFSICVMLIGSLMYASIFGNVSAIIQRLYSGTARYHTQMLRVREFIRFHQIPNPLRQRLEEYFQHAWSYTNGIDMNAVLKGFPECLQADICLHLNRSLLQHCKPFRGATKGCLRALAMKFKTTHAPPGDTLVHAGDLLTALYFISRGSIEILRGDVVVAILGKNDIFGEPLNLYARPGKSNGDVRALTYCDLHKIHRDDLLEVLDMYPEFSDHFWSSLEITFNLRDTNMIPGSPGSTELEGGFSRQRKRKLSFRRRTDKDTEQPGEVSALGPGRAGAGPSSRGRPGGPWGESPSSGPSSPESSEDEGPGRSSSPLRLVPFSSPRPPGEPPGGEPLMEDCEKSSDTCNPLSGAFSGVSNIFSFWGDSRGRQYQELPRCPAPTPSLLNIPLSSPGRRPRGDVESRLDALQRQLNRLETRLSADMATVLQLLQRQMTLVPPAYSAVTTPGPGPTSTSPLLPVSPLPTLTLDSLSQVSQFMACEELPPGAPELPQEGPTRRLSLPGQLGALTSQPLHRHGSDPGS

The target of test [16] is Cytochrome P450 3A4 (Homo sapiens) (UniProt P08684). As to the kind of experiment: Cytochrome P450 Family 3 Subfamily A Member 4 (CYP3A4) small molecule antagonists: luciferase reporter qHTS assay (AID 1671201). Put shortly: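 P450-Glo CYP3A4 luminescent assay: compounds preincubated 10 min at room temperature with enzyme and proluciferin substrate, NADPH regeneration added, 1 h room-temperature reaction, stopped with luciferin detection reagent; luminescence read after 20 min. Ketoconazole positive control.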

Test [17] concerns the target Acetylcholinesterase (Homo sapiens) (UniProt P22303). As to the kind of experiment: Acetylcholinesterase (AChE) small molecule antagonists: colormetric cell-based qHTS assay (AID 1347395; calls by dose curve; further: nearly all actives have a fitted effect of over 30% in size). The gist of the method:
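SH-SY5Y cells attached overnight, exposed to compound 30 min at 37 C, then given DTNB/acetylthiocholine; after 90 min at 37 C, colorimetric thiocholine read gives cellular AChE activity.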

The target of test [18] is Nuclear receptor subfamily 1 group I member 2 (Rattus norvegicus) (UniProt Q9R1A7). As to the kind of experiment: Rat pregnane X receptor (rPXR) activation by small molecules, qHTS assay (AID 1346983). Further: nearly all actives have a fitted effect of over 20% in size. To be noted: rPXR luciferase reporter cells, One-Glo luminescence, 24 h; max activation: stronger effect = higher value. Put shortly: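 Cell-based rPXR activation assay: rPXR cells, 2,000 per well, rested 5hr at 37 C, then exposed to compounds in DMSO for 24 hr at 37 C. Luciferase activity read by One-Glo luminescence after 30 min at room temperature.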

Test [19] deals with Nuclear receptor subfamily 1 group I member 2 (Homo sapiens) (UniProt O75469). As to the kind of experiment: CYP3A4 induction through human pregnane X receptor (PXR) by small molecules, qHTS assay (AID 1346984). Further: nearly all actives have a fitted effect of over 40% in size. The gist of the method: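 Cells (DPX-2; HepG2 with PXR element plus CYP3A4-promoter luciferase) settled 5hr, then were treated 24hr at 37C. A 3hr, 3uM-final Luciferin-IPA step preceded luminescence measurement with One-Glo.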
Chain of Nuclear receptor subfamily 1 group I member 2 (Homo sapiens) (O75469 whole entry, looked up): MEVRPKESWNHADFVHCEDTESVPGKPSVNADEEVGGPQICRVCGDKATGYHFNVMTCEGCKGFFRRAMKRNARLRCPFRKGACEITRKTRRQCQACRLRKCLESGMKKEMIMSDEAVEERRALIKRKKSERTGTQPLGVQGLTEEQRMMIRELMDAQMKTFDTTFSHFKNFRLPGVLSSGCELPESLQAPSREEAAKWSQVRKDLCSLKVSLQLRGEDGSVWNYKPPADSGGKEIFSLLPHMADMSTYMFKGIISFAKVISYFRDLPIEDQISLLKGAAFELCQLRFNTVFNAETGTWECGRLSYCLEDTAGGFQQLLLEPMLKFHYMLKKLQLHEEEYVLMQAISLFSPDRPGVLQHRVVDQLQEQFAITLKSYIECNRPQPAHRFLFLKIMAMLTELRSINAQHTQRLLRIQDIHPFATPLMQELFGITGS

Test [20] shares this target. As to the kind of experiment: Human pregnane X receptor (PXR) activation by small molecules, qHTS assay (AID 1346985). Further: nearly all actives have a fitted effect of over 40% in size. The gist of the method: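 DPX-2 cells (HepG2 co-transfected with a PXR response element and a CYP3A4-promoter luciferase construct) were seeded at 2,000 per well, rested 5 hr at 37C, then exposed to DMSO-dissolved compounds for 24 hr. Activation was read as luciferase luminescence.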

Results on 7 compounds are retold here after PubChem BioAssay (Tox21).

Each structure is given as a SMILES string. Several values for one entry are separate records, joined by “and”; a condition that tells them apart may be missing. Identical values can stand only once. Records with an inconclusive call do not appear. Some compounds were tested as several samples or in several runs, with calls that do not always agree. Activity calls are given as the source filed them. Unless noted, the call rests on the fitted dose curve; in most records, active means well fitted curve in the direction sought with a large enough effect in the repeat runs; inconclusive means weak or mixed curves; inactive means no such curve, though single readings can be large; an effect the other way counts as inactive or inconclusive.
On the % scale 0 is the no-effect control and ±100 the full control effect.

Chain of Thyrotropin-releasing hormone receptor (Homo sapiens) (P34981 whole entry, looked up): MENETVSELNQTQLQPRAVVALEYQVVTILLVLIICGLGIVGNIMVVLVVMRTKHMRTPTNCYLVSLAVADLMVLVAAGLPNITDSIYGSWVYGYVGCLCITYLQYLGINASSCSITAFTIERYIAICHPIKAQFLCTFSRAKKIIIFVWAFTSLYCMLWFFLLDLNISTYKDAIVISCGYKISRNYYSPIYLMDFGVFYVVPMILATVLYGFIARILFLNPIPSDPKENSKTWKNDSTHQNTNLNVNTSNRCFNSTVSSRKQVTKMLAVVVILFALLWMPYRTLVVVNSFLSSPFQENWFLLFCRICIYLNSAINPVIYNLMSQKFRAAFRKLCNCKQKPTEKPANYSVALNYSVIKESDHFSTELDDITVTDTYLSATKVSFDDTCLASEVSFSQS
Chain of Cytochrome P450 2C9 (Homo sapiens) (P11712 whole entry, looked up): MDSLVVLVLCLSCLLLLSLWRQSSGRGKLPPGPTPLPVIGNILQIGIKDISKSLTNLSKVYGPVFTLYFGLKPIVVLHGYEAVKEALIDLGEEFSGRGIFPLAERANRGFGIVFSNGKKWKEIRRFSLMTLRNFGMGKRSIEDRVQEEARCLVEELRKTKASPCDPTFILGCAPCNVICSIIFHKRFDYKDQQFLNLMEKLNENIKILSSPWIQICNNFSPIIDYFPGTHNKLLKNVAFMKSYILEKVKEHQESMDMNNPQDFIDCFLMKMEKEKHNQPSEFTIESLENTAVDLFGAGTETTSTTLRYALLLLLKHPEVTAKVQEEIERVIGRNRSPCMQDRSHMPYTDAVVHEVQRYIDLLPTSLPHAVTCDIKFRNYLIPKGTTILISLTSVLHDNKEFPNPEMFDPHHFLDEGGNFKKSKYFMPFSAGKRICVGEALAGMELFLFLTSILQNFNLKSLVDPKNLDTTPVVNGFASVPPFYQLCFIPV
Chain of Acetylcholinesterase (Homo sapiens) (P22303 whole entry, looked up): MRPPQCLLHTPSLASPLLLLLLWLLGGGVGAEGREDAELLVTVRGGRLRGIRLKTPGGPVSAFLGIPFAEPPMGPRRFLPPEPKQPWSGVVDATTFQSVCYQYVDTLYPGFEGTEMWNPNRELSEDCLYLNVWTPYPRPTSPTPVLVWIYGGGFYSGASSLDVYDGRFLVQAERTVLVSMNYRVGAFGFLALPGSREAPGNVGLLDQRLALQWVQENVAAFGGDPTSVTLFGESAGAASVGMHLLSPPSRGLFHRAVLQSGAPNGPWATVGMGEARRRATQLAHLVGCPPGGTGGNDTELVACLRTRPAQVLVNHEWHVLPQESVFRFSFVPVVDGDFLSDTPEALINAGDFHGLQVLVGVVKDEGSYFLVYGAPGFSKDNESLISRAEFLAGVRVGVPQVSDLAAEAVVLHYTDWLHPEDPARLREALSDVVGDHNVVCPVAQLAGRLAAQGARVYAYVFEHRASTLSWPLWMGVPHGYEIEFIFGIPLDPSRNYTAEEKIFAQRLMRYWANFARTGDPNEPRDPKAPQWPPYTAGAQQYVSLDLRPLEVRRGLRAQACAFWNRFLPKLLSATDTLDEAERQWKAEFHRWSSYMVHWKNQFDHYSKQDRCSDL

As for `CN(C)C(=O)Cl`, the call in [1], in test [3] and in test [5] was inactive. Besides, the Potency result in [2], in test [4], in test [6], in test [7], in test [8] and in test [9] was “inactive” in each case. In addition, the Potency entry in [10], in test [11], in [12], in test [13], in test [14] and in test [15] was “inactive” throughout. Besides, in [16], the Potency result is “inactive”.

As to `c1ccc2c(c1)CCCC2`, the call in test [1], in test [3] and in [5] was inactive. Moreover, the Potency result in test [2], in test [4], in test [6], in [7], in [8] and in test [9] was “inactive” throughout. Besides, the Potency result in test [10], in test [12], in test [13], in test [14], in test [15] and in test [16] was “inactive” in each case. Besides, the Potency in [11] was 7.25 µM (active) and inactive.

Take `Cl/C=C/Cl`: the result in [1], in [3] and in test [5] was inactive. Moreover, the Potency entry in [2], in test [4], in [6], in test [17], in test [8] and in test [9] was “inactive” in each case. The Potency entry in [10], in [11], in test [12], in [13], in [14] and in [15] was “inactive” throughout. In addition, the Potency entry in test [16] is “inactive”. In [7], the Potency entry was “inactive and 29.6 µM (active)”.

Consider `O=S(=O)(O)OOS(=O)(=O)O`, for which the call in test [1], in test [3] and in test [5] was inactive. Besides, the Potency entry in test [2], in test [4], in test [6], in test [7], in test [17] and in test [8] was “inactive” throughout. Besides, the Potency result in test [9], in [10], in [11], in test [12], in [13] and in test [15] was “inactive” in each case. The Potency result in test [16] is “inactive”. Besides, the Potency in test [14] was 31.6 µM (active) and inactive.

With `COP(=S)(OC)Oc1ccc(SC)c(C)c1`, the compound was classed as inactive in test [1], in [3] and in test [5]. For the same compound, the Potency entry in test [2], in test [4], in test [6], in test [19], in test [20] and in test [17] was “inactive” throughout. The Potency entry in test [8], in test [9], in test [10] and in [15] was “inactive” throughout. In addition, the Potency in test [7] is 60.4 µM (active) and 37.6 µM (active); in test [11], 39.5 µM (active) and 39.9 µM (active); in test [12] it was 1.57 µM (active) and 710 nM (active) and 1.1 µM (active); in test [13], 7.02 µM (active) and 6.33 µM (active) and 6.92 µM (active); in test [14], 1.98 µM (active) and 2.24 µM (active) and 1.62 µM (active). Further, the max activation in [18] is 1.15% (inactive).

Consider `ClC(Cl)c1ccccc1`, for which the call in [1], in test [3] and in test [5] was inactive. In addition, the Potency entry in [2], in test [4], in test [6], in [7], in [8] and in [9] was “inactive” throughout. Further, the Potency entry in test [10], in [13], in [14], in test [15] and in test [16] was “inactive” in each case. In addition, the Potency in test [12] is 40.6 µM (active) and inactive.

Regarding `Nc1cc(Cl)cc(Cl)c1`, the compound was called inactive in test [1], in [3] and in test [5]. Further, the Potency entry in [2], in test [4], in test [6], in test [7], in [17] and in test [8] was “inactive” each time. The Potency result in test [9], in [10], in [11], in test [12], in test [13] and in [15] was “inactive” in each case. In [14], the Potency was 21.6 µM (active) and 28.3 µM (active).
